Hit rate of the full screen: of about 360,000 compounds, about 10,000 (2.8%) were called active. About 4% were inconclusive and are not listed. Calls come from the whole dose curve; as a rule, active = well fitted inhibition curve with a large enough effect; inconclusive = small, poorly fitted or top-dose-only effect; inactive = flat fitted curve, though single readings scatter. Shown is part of a subset that was picked to be rich in actives.

Among the data in PubChem BioAssay AID720504 (National Center for Advancing Translational Sciences (NCATS), 2013) are max response, negative = inhibition and Potency values, retold here.
% is set by controls: 0 for no effect and ±100 for the full control effect; potency is the fitted concentration of half-maximal effect.

Serine/threonine-protein kinase PLK1 (Homo sapiens), sequence (P53350 whole entry, looked up, the tested form may be a part): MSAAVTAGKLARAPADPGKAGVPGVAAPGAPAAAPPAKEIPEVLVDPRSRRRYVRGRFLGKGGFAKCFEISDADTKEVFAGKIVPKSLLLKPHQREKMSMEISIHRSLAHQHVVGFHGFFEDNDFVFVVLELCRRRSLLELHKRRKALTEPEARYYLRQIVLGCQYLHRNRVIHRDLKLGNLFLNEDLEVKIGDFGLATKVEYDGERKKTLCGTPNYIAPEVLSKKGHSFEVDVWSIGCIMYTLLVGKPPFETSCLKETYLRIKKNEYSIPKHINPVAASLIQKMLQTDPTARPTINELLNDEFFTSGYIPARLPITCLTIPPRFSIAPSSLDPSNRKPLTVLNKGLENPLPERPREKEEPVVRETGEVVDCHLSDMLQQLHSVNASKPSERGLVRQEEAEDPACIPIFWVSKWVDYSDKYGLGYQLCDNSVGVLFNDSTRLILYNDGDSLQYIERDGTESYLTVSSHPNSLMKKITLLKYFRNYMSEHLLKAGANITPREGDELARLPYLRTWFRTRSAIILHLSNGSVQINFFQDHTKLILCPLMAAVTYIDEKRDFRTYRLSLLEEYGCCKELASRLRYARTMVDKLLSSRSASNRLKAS

The test concerns the target Serine/threonine-protein kinase PLK1 (Homo sapiens) (UniProt P53350). Description: qHTS for Inhibitors of PLK1-PDB (polo-like kinase 1 - polo-box domain): Primary Screen. For max response, negative = inhibition: series mostly up to about 57 µM. Note: nearly all actives have a fitted effect of over 65% in size. As to conditions: Plk1 PBD binding of FITC phosphopeptide, fluorescence polarization. The text has this: The polo-like kinase 1 (Plk1) is a member of a conserved subfamily of serine / threonine protein kinases that plays a pivotal roles in cell proliferation. It has a C-terminal non-catalytic region called the polo-box domain (PBD) that plays a crucial role in the subcellular localization of the Plk1. […] Furthermore, depletion of the overexpressed Plk1 by RNAi efficiently induces apoptotic cell death in cancer and reduces tumor growth in mouse xenograft models. Thus, targeting Plk1 is an appealing strategy for anti-cancer therapy. Therefore, this project aimed to screen the Molecular Libraries Small Molecule Repository (MLSMR) using a novel approach to find inhibitors that target the Plk1 PBD instead of the conventional N-terminal catalytic domain. This project employed a fluorescence polarization (FP) assay using a FITC-conjugated phospho-9-mer (p-9-mer) peptide and purified human Plk1 PBD protein. The identified small molecule inhibitors of Plk1 PBD can then further be developed into useful tools for biomedical and clinical research that complements or replaces current relevant disease therapy. NIH Chemical Genomics Center [NCGC] NIH Molecular Libraries Probe Centers Network [MLPCN] MLPCN Grant: MH100728 Assay Submitter (PI): Kyung Lee, NCI
Four microliter of 25 nM FITC-p-9-mer + 60 nM Plk1 PBD in buffer solution (final concentrations 25 nM and 60 nM respectively) or 4 uL of 25 nM FITC-p-9-mer (final concentration 25 nM) in buffer will be dispensed into a 1,536 Greiner medium-binding black solid plate. Small molecules at final concentrations of 18 nM to 57 uM and positive control phospho-9-mer (sequence: Ac-PPLHSpTAI-NH2) at final concentrations 26 nM to 57 uM and phospho-13-mer (sequence: Ac-[…]pTAI-NH2) at final concentrations of 1 nM to 2.3 uM will be pin-transferred (23 nL) to the plate via a Kalypsys pin-tool robotics equipped with a 1,536-pin array. The reaction plate will be centrifuged for 1 min at 1000 rpm and incubated at room temperature for 10 min. The FITC fluorescence signals will be read using the PerkinElmer ViewLux plate reader at 480 / 20 nm excitation and 540 / 20 nm S and P polarization emission wavelengths. Reagent bottles will be kept submerged into 4 °C recirculating chiller bath and all liquid lines will be covered with aluminum foil to minimize degradation. Library plates will be screened starting from the lowest to the highest concentrations to minimize compound carryover. Vehicle only plates, with DMSO being pin-transferred instead of compound solutions, will be included regularly throughout the screen to record any systematic shifts in assay signal.
For the compound `CCc1nc2c(OCCOc3ccccc3)cccn2c1N(C)C(=O)c1ccc(OC)cc1`, the max response, negative = inhibition is -8.42% (inactive). On the same count and under the same terms, under `COc1ccc([C@H]2CC(=O)C[C@@H](CCn3cc(CC4CCCC4)nn3)O2)cc1` stands 2.62% (inactive).

Take `S=c1[nH]c2ccccc2c2ccccc12`: the Potency was 18.9 µM (active). Consider `CCCN(CCC)C(=O)C1c2ccccc2Oc2ccccc21`, for which the max response, negative = inhibition is -4.59% (inactive).

`COc1ccc(CC(=O)NCc2nnc(SCC(=O)Nc3nccs3)n2C)cc1`: the max response, negative = inhibition is 3.83% (inactive).

`Cc1cc(C)c(NC(=S)N2CCCC2C(=O)O)c(C)c1` (stereo not drawn): the Potency is 6.7 µM (active).

On to `CCOC(=O)N1CCN(C(=O)C(=O)Nc2sc3c(c2C#N)CC(C)(C)OC3)CC1`, for which the max response, negative = inhibition was -23.2% (inactive).

As for `Cc1cc(C(F)(F)F)nc(SCC(=O)Nc2nccs2)n1`, the max response, negative = inhibition was -4.23% (inactive). `CC1(C(=O)Nc2cccnc2)Cc2c(-c3ccccc3)ccnc2O1` (stereo not drawn): the max response, negative = inhibition is -6.2% (inactive). In the case of `O=C(CN1C(=O)C2C3C=CC(C3)C2C1=O)Nc1nc(-c2ccccn2)cs1` (stereo not drawn), the max response, negative = inhibition is -7.14% (inactive). In the case of `Cc1ccc(C(=O)/C=C/Nc2ccc(S(=O)(=O)Nc3onc(C)c3C)cc2)cc1`, the max response, negative = inhibition is -13.9% (inactive). As for `O=C(COc1ccccc1)Nc1ccc(C(=O)N2CCCC2)cc1`, the max response, negative = inhibition was -9.45% (inactive). With `FC(F)(F)C1CCCN(c2nsc3ccccc23)C1` (stereo not drawn), the Potency was 1.5 µM (active). Consider `CC1(C(=O)NS(=O)(=O)Cc2cccc(Cl)c2)CCN1C(=O)Cc1ccccc1` (stereo not drawn), for which the max response, negative = inhibition is 0.171% (inactive). Same read-out and setting: the result for `Cc1cc(C)n2c(Nc3c(C)cccc3C)c(CCc3ccccc3)nc2n1` reads -7.58% (inactive). As to `CCCCc1ccc(S(=O)(=O)NC(=O)C2(C)CCN2C(=O)c2c(C)noc2C)cc1` (stereo not drawn), the max response, negative = inhibition was -12% (inactive). As for `Cc1cc(C(=O)N/N=C/c2ccc(O)c([N+](=O)[O-])c2)c(C)n1-c1ccc(F)cc1`, the max response, negative = inhibition is -24.1% (inactive). Regarding `Cc1ccc(Cc2c(-c3ccc(C)cc3)nc3c4ccccc4ccn23)cc1`, the max response, negative = inhibition was 5.48% (inactive). Consider `CN1OC[C@@H]2CN[C@H](c3ccc(-c4ccccc4)cc3)C[C@@H]21`, for which the max response, negative = inhibition is 5.71% (inactive).

`CCOc1ccc(N2CC(C(=O)NCc3ccccn3)CC2=O)cc1` (stereo not drawn): the max response, negative = inhibition was 6.65% (inactive). For the compound `COCc1cccc(-c2csc(C(O)c3ccc(F)cc3)n2)c1` (stereo not drawn), the max response, negative = inhibition was -9.74% (inactive). On to `COC(=O)c1nc(NC(=O)c2ccccc2)n[nH]1`, for which the Potency was 26.7 µM (active). Consider `Cc1cccc(CN2CCN(C3CN(Cc4cn(Cc5cc(C)cc(C)c5)nn4)S(=O)(=O)C3)CC2)c1` (stereo not drawn), for which the max response, negative = inhibition is -3.6% (inactive).

On to `COc1ccc(CCCNC(=O)C2Cc3c(-c4cccc(C(N)=O)c4)ccnc3O2)cc1` (stereo not drawn), for which the max response, negative = inhibition is -3.93% (inactive).

With `O=C(C[C@H]1C[C@H]2c3cc(NS(=O)(=O)c4ccc(F)cc4)ccc3O[C@H]2[C@H](CO)O1)NCc1cc(F)ccc1F`, the max response, negative = inhibition is -5.98% (inactive). With `Cc1nn(C)c(C)c1C(C)NC(=O)c1ccc(OC2CCN(Cc3ccccn3)CC2)cc1` (stereo not drawn), the Potency was 2.12 µM (active).

With `CCCCN(C=O)c1c(CC)nc2c(OCc3ccccc3C(=O)OC)cccn12`, the max response, negative = inhibition was -4.2% (inactive). On the same count and under the same terms, under `O=C1OCCOC2CCCc3oc(-c4ccccc4)c1c32` (stereo not drawn) stands -1.47% (inactive); under `COc1ccc(-c2c(C#N)cnc(C)c2C)c(O)c1OC`, -12.9% (inactive). In the case of `COc1cccc(CC(=O)OCC(=O)NCc2ccc3c(c2)OCO3)c1`, the max response, negative = inhibition was -5.11% (inactive). In the case of `COc1ccc(OC)c(NC(=O)C2(C)CCN2C(=O)Cc2ccccc2)c1` (stereo not drawn), the max response, negative = inhibition is -5.3% (inactive). On the same count and under the same terms, the result for `COc1ccc(C(NC(=O)C2CCN(CCCc3ccccc3)CC2)c2cccs2)cc1` (stereo not drawn) reads -15.3% (inactive); that for `O=S(=O)(c1ccc(F)cc1)N1CCN(C(=S)NCc2ccco2)CC1`, -10.7% (inactive). Consider `Cc1ccc(S(=O)(=O)N2C[C@]3(O)C[C@@H]4C(=O)N(c5ccccc5)C(=O)[C@@H]4C[C@]3(OC(=O)NC3CC3)C2)cc1`, for which the max response, negative = inhibition was -20.4% (inactive). Take `CS(=O)(=O)c1cccc(-c2ccc3nncn3c2)c1`: the max response, negative = inhibition was -8.79% (inactive).

Turning to `COc1ccc(CNC(=O)/C(C#N)=C/c2cccc(OC)c2OC)cc1`, the max response, negative = inhibition is -17% (inactive). With `CC1(C(=O)NCc2ccccc2)CSCC(=O)N1CCCn1ccnc1` (stereo not drawn), the max response, negative = inhibition is -0.172% (inactive).

As for `O=C(N[C@H]1CC[C@H](CC(=O)N2CCCCC2)O[C@@H]1CO)c1cccc(F)c1`, the max response, negative = inhibition is 6.09% (inactive). For `CC(C)NC(=O)C1(C)CCCCCN1C(=O)c1ccc(-c2ccccc2)cc1` (stereo not drawn), the max response, negative = inhibition was -8.92% (inactive). In the case of `OCC[C@H]1C[C@@H](O)[C@H](O)[C@@]2(OCCc3ccccc32)O1`, the Potency was 21.2 µM (active). For the compound `O=C(Nc1ccccc1-c1ccccc1)c1cccs1`, the Potency was 4.23 µM (active). With `CCCS(=O)(=O)NC(=O)C1(C)CCCN(C(=O)c2cc(C)on2)C1` (stereo not drawn), the max response, negative = inhibition is -2.32% (inactive). Regarding `CCc1c(-c2ccc(F)cc2)ncn1Cc1cccc(-c2ccccc2)c1`, the max response, negative = inhibition was -16% (inactive). On the same count and under the same terms, under `COc1cc(C2/C(=C(\O)c3ccc4c(c3)CC(C)O4)C(=O)C(=O)N2Cc2ccco2)ccc1O` (stereo not drawn) stands -6.21% (inactive); under `C=CCOc1cccc(C2C(C(=O)c3ccc(C)o3)=C(O)C(=O)N2CCN2CCOCC2)c1` (stereo not drawn), -19.4% (inactive). As to `O=C(O)CC1=C(Nc2ccccc2)C(=O)N(c2ccccc2)C1c1ccc(Cl)cc1` (stereo not drawn), the max response, negative = inhibition was -11.1% (inactive).

As for `C/C(=N/Nc1nc(-c2ccccc2)c(CC(=O)O)s1)c1ccccc1`, the Potency was 13.4 µM (active).

`CN(C)CCCn1c(=O)n(Cc2ccccc2)c(=O)c2c3c(sc21)CCCCC3`: the max response, negative = inhibition is -1.79% (inactive).

As to `COc1cc(C(=S)NCc2ccccc2)cc(Br)c1O`, the Potency is 4.23 µM (active). Regarding `O=C(Nc1ccc2c(c1)[C@@H]1C[C@@H](CC(=O)N3CCCCC3)O[C@@H](CO)[C@@H]1O2)NC1CCCCC1`, the max response, negative = inhibition is 2.32% (inactive). On to `Cc1ccc(S(=O)(=O)N2C[C@H]3C(=O)C[C@@H](c4cccc5ccccc45)N(S(=O)(=O)c4ccc(C)cc4)[C@H]3C[C@H]2c2ccc(Cl)cc2)cc1`, for which the max response, negative = inhibition is -18.3% (inactive).

Turning to `COc1ccccc1-c1cc(NC(C)=O)c2ncc(-c3ccc(F)cc3)n2c1`, the max response, negative = inhibition was -2.69% (inactive). Turning to `CC1CCN(C(=S)c2ccc(-c3ccc(Cl)cc3Cl)o2)CC1`, the Potency is 21.2 µM (active). With `CC(=O)c1ccccc1NC(=O)C1CC(=O)N(c2ccc3c(c2)OCCO3)C1` (stereo not drawn), the max response, negative = inhibition is 7.84% (inactive). For `C#CCOc1ccc(/C=C2/C(=O)ON=C2C)cc1OCC`, the Potency is 2.12 µM (active). `CCCS(=O)(=O)C(=C1Nc2ccccc2N1)S(=O)(=O)CCC`: the max response, negative = inhibition was -1.93% (inactive). In the case of `O=C(N=C1SC2CS(=O)(=O)CC2N1Cc1ccccc1)c1ccccc1` (stereo not drawn), the max response, negative = inhibition was -10.4% (inactive). Turning to `CCN1C(=O)[C@H]2[C@@H](c3ccc(C(F)(F)F)cc3)N[C@]3(CCCN(Cc4ccc(Br)cc4)C3=O)[C@H]2C1=O`, the max response, negative = inhibition was -8.24% (inactive).
